Measurements reported in the supplement of paper PMC10646978.
± gives the standard deviation.

Tests used:
Conditions in all cases: modulator concentration 10 µM
[1] = system: RAW-Dual (murine macrophage reporter line); experiment: NF-kB reporter (SEAP) activity fold change vs agonist alone; higher = enhanced NF-kB activity
Method in brief: (§1)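 Overnight stimulation with a PRR agonist followed pre-incubation for 1 hour at 37 °C with compound at 10 μM final. This was done in RAW-Dual murine macrophage reporter cells seeded at 50 000 per well in 384-well plates. NF-κB (SEAP, QUANTI-Blue absorbance at 620 nm) and IRF (Lucia luciferase, QUANTI-Luc luminescence) were read from the supernatant. Each reporter's fold change relative to the mean agonist-only control on the same plate was averaged over replicate plates.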

[2] = system: RAW-Dual (murine macrophage reporter line); experiment: IRF reporter (Lucia luciferase) activity fold change vs agonist alone; higher = enhanced IRF activity
Method in brief: as §1

[3] = system: RAW-Dual (murine macrophage reporter line); experiment: viability score (confluency relative to resting cells, overnight) (fraction); higher = more viable, active = viable (0.7 or more)
Method in brief: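 Overnight exposure to 10 μM final compound was carried out on RAW-Dual macrophages in 384-well plates. IncuCyte software generated two confluency masks over all wells imaged with IncuCyte. The viability score gives confluency in relation to resting cells. A compound met the cutoff if each mask exceeded 70% of resting cells.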

[4] = agonist: CpG ODN 1826 0.5 ug/mL

Row | Compound | NF-kB reporter [1, 4] | NF-kB reporter ([1]; agonist: LPS 0.1 ug/mL) | NF-kB reporter ([1]; agonist: MPLA […]) | IRF reporter ([2]; agonist: 3'3'-cGAMP 10 ug/mL) | IRF reporter ([2]; agonist: LPS 0.1 ug/mL) | IRF reporter ([2]; agonist: MPLA […]) | viability score [3]
1 | Brc1ccc(Cn2c(CN3CCCC3)nc3ccccc32)cc1 | 0.679 ± 0.17 | 1.05 ± 0.092 | 1.07 ± 0.08 | 0.775 ± 0.029 | 1.12 ± 0.18 | 1.16 ± 0.22 | 0.957 (active)
2 | NS(=O)(=O)c1cc(Cl)c(Cl)c(S(N)(=O)=O)c1 [Prestw-809] | 1.15 ± 0.13 | 1.02 ± 0.083 | 0.953 ± 0.046 | 0.916 ± 0.067 | 0.92 ± 0.093 | 0.911 ± 0.16 | 1 (active)
3 | CC(O)C(=O)O.CN1CCN(c2ccc3nc(-c4c(N)c5c(F)cccc5[nH]c4=O)[nH]c3c2)CC1 | 0.167 ± 0.011 | 0.107 ± 0.0086 | 0.294 ± 0.019 | 2.41 ± 0.23 | 0.434 ± 0.076 | 0.506 ± 0.084 | 0.966 (active)
4 | CC(C(=O)O)c1ccc2c(c1)[nH]c1ccc(Cl)cc12 (centres undefined) | 0.96 ± 0.15 | 1.13 ± 0.24 | 0.879 ± 0.064 | 0.937 ± 0.054 | 1.19 ± 0.2 | 1.05 ± 0.16 | 1 (active)
5 | Oc1ccccc1-c1cc(C(F)(F)F)on1 | 1.02 ± 0.08 | 0.982 ± 0.068 | 0.956 ± 0.096 | 0.349 ± 0.023 | 1.06 ± 0.066 | 1.12 ± 0.1 | 0.361 (inactive)
6 | NC(=O)c1ncn([C@@H]2O[C@H](CO)[C@@H](O)[C@H]2O)n1 | 0.766 ± 0.17 | 1.07 ± 0.14 | 0.86 ± 0.084 | 1.16 ± 0.05 | 1.66 ± 0.22 | 1.77 ± 0.18 | 0.986 (active)
7 | CC(C)(C)c1cc(C(=O)Oc2cccc3cccnc23)cc(C(C)(C)C)c1 | 0.895 ± 0.05 | 0.976 ± 0.06 | 0.923 ± 0.064 | 0.938 ± 0.034 | 1.25 ± 0.097 | 1.23 ± 0.12 | 1 (active)
8 | S=c1n(CN2CCOCC2)nc(-c2ccccc2Cl)n1-c1ccccc1 | 1.06 ± 0.059 | 0.985 ± 0.067 | 0.947 ± 0.074 | 0.944 ± 0.047 | 1.32 ± 0.18 | 1.16 ± 0.13 | 0.993 (active)
9 | O=C(NCCN1C(=O)c2ccccc2C1(O)c1ccc(Cl)cc1)Nc1ccccc1 (centres undefined) | 1.28 ± 0.1 | 0.219 ± 0.011 | 0.22 ± 0.02 | 0.841 ± 0.045 | 0.0475 ± 0.0035 | 0.0497 ± 0.0069 | 0.73 (active)
10 | Cl.NCc1ccc(S(N)(=O)=O)cc1 | 0.998 ± 0.097 | 0.965 ± 0.047 | 0.998 ± 0.078 | 0.964 ± 0.058 | 0.962 ± 0.038 | 0.928 ± 0.13 | 1 (active)
11 | Cc1cc(C)c(NC(=O)C2C3CCC4C(CCC32)C4(Cl)Cl)c(C)c1 (centres undefined) | 1.01 ± 0.11 | 1.03 ± 0.079 | 1.02 ± 0.062 | 1.03 ± 0.027 | 1.61 ± 0.14 | 1.1 ± 0.11 | 1.01 (active)
12 | O=C(Nc1nccs1)c1ccc2c(c1)C(=O)N(CC1CCCO1)C2=O (centres undefined) | 1.12 ± 0.11 | 0.919 ± 0.088 | 0.975 ± 0.028 | 0.997 ± 0.037 | 1.04 ± 0.054 | 1.14 ± 0.13 | 0.997 (active)
13 | CN1C(C(=O)Nc2ccccn2)=C(O)c2ccccc2S1(=O)=O | 0.654 ± 0.063 | 0.901 ± 0.047 | 1.11 ± 0.097 | 0.943 ± 0.056 | 1.25 ± 0.077 | 1.35 ± 0.11 | 1.02 (active)
14 | Cc1c(Cl)ccc2c1NC(C(=O)O)C1CC=CC21 (centres undefined) | 0.814 ± 0.045 | 1.05 ± 0.092 | 0.755 ± 0.063 | 0.615 ± 0.034 | 1.19 ± 0.091 | 1.13 ± 0.099 | 0.994 (active)
15 | Cc1cc(=O)[nH]c(=S)[nH]1 | 1.04 ± 0.09 | 1.02 ± 0.11 | 1 ± 0.035 | 0.99 ± 0.073 | 0.969 ± 0.084 | 1.01 ± 0.08 | 1 (active)
16 | Cc1ccc(OCCOc2ncnc3ccccc23)c(Cl)c1 | 1.02 ± 0.11 | 1.02 ± 0.078 | 1.23 ± 0.049 | 0.916 ± 0.094 | 1 ± 0.12 | 0.875 ± 0.18 | 1 (active)
17 | O=C(NCCC(CCO)c1ccccc1)Nc1c(F)cccc1F (centres undefined) | 0.929 ± 0.078 | 1.02 ± 0.11 | 0.898 ± 0.041 | 0.972 ± 0.059 | 1.05 ± 0.084 | 0.978 ± 0.075 | 0.98 (active)
18 | Nc1nc(N)nc(-c2cc(Cl)ccc2Cl)n1 | 0.906 ± 0.22 | 1 ± 0.052 | 1.05 ± 0.093 | 0.946 ± 0.052 | 1.18 ± 0.32 | 1.08 ± 0.17 | 0.986 (active)
19 | Cc1cc(NC(=O)c2ccoc2COc2ccccc2)no1 | 1.17 ± 0.063 | 1.08 ± 0.093 | 1.32 ± 0.071 | 1.21 ± 0.061 | 1.21 ± 0.23 | 1.46 ± 0.38 | 0.962 (active)
20 | Cc1cc(N2CCCCC2)nc2ccccc12 | 0.493 ± 0.041 | 0.701 ± 0.056 | 0.73 ± 0.093 | 0.982 ± 0.032 | 1.03 ± 0.098 | 1.21 ± 0.17 | 0.293 (inactive)
21 | NCC(=O)O | 0.965 ± 0.073 | 0.999 ± 0.064 | 0.96 ± 0.021 | 0.912 ± 0.068 | 1.02 ± 0.12 | 1.23 ± 0.21 | 1 (active)
22 | Cc1ccc(O)c(N=Nc2ccc(S(=O)(=O)O)cc2)c1 | 1.17 ± 0.11 | 1.15 ± 0.085 | 1.07 ± 0.043 | 1.01 ± 0.12 | 1.08 ± 0.16 | 1.07 ± 0.15 | 1.01 (active)
23 | Cc1cccc(N=c2scc(-c3ccc([N+](=O)[O-])cc3)n2-c2cccc(C)c2C)c1C | 0.863 ± 0.065 | 1.04 ± 0.078 | 0.906 ± 0.054 | 0.864 ± 0.029 | 1.37 ± 0.088 | 1.11 ± 0.16 | 1 (active)
24 | CSC1CCN(C(=O)Nc2ccc(C)c(C)c2)C1 (centres undefined) | 1.03 ± 0.38 | 0.953 ± 0.11 | 0.985 ± 0.063 | 0.906 ± 0.038 | 0.954 ± 0.17 | 1.09 ± 0.11 | 0.999 (active)
25 | CCOC(=O)OC(C)OC1=C(C(=O)Nc2ccccn2)N(C)S(=O)(=O)c2ccccc21 (centres undefined) | 1.12 ± 0.15 | 1.28 ± 0.25 | 0.995 ± 0.056 | 0.948 ± 0.029 | 1.37 ± 0.34 | 1.32 ± 0.12 | 0.989 (active)
26 | CC(C)CN(C[C@@H](O)[C@H](Cc1ccccc1)NC(=O)O[C@H]1CCOC1)S(=O)(=O)c1ccc(N)cc1 | 1.51 ± 0.36 | 1.4 ± 0.43 | 1.63 ± 0.097 | 0.918 ± 0.028 | 1.29 ± 0.33 | 1.22 ± 0.14 | 0.998 (active)
27 | Nc1ncnc2c1ncn2[C@@H]1O[C@H](CO)[C@@H](O)[C@H]1O | 1.03 ± 0.08 | 1.13 ± 0.079 | 1.17 ± 0.11 | 1.22 ± 0.25 | 0.879 ± 0.03 | 0.852 ± 0.11 | 1 (active)
